In PubChem BioAssay (NCATS):
Inconclusive results are not listed. Values without a mark were called inactive. The source made the active and inactive calls. Calls come from the whole dose curve.

Test: Primary qHTS for inhibitors of MERS-S pseudo-typed particle cell entry (AID 1479149); note: nearly all actives have a fitted effect of over 60% in size
Details: MERS-S pseudotyped particle entry, luciferase; series mostly up to 57.1 µM; activity change, negative = inhibition: at the top concentration
% is set by controls: 0 for no effect and ±100 for the full control effect.

Q: Which “outcome” value does the source give for `C[N+]1(C)CCCC(OC(=O)C(O)(c2ccccc2)c2ccccc2)C1` (configuration not stated) here?
A: The value was “inactive”.

Q: For `COc1ccc2cc1Oc1cc3c(cc1OC)CC[N+](C)(C)[C@H]3Cc1ccc(cc1)Oc1c(OC)c(OC)cc3c1[C@@H](C2)[N+](C)(C)CC3`, which “outcome” value is on record?
A: The value was “inactive”.

Q: With `O=C1c2c(O)cccc2Cc2cccc(O)c21` as the compound, how does the “outcome” value read?
A: Its value is “inactive”.

Q: For `CC(=O)NS(=O)(=O)c1ccc(N)cc1`, which “outcome” value is on record?
A: Its value is “inactive”.

Q: Which “outcome” value does the source give for `Nc1ccc(S(=O)(=O)Nc2ccc(Cl)nn2)cc1` here?
A: Its value is “inactive”.

Q: With `CC(C)(O/N=C(\C(=O)N[C@@H]1C(=O)N2C(C(=O)[O-])=C(C[n+]3ccccc3)CS[C@H]12)c1csc(N)n1)C(=O)O` as the compound, how does the “outcome” value read?
A: Its value is “inactive [at 26.4 µM]”.

Q: For `CCCCCCCCCCCCCCCC(=O)OC(C)C`, which “outcome” value is on record?
A: Its value is “inactive”.

Q: With `CC(=O)SCC(CC(=O)c1ccc(C)cc1)C(=O)O` (configuration not stated) as the compound, how does the “outcome” value read?
A: Its value is “inactive”.

Q: For `NC(=O)c1ccccc1O`, which “outcome” value is on record?
A: Its value is “inactive”.

Q: With `CC(=O)OCC(=O)[C@@]1(O)[C@H](C)C[C@H]2[C@@H]3CCC4=CC(=O)C=C[C@]4(C)[C@@]3(F)[C@@H](O)C[C@@]21C` as the compound, how does the “outcome” value read?
A: The value was “inactive”.

Q: Which “outcome” value does the source give for `CC[N+](CC)(CCNC(=O)C(=O)NCC[N+](CC)(CC)Cc1ccccc1Cl)Cc1ccccc1Cl` here?
A: The value was “inactive”.

Q: Which “outcome” value does the source give for `CC1(C)O[C@H]2CC(=O)OC[C@]23[C@H]2CC[C@@]4(C)[C@H](c5ccoc5)OC(=O)[C@H]5O[C@]54[C@]2(C)C(=O)C[C@@H]13` here?
A: Its value is “inactive”.

Q: With `O=C(O)C(S)C(S)C(=O)O` (configuration not stated) as the compound, how does the “outcome” value read?
A: Its value is “inactive”.

Q: With `Cn1nnc2c(C(N)=O)ncn2c1=O` as the compound, how does the “outcome” value read?
A: Its value is “inactive”.

Q: For `CC(C(=O)O)c1ccc2c(c1)[nH]c1ccc(Cl)cc12` (configuration not stated), which “outcome” value is on record?
A: Its value is “inactive”.

Q: For `Clc1ccc2nsnc2c1NC1=NCCN1`, which “activity change, negative = inhibition” value is on record?
A: Its value is -25.5%.

Q: Which “outcome” value does the source give for `COc1nccnc1NS(=O)(=O)c1ccc(N)cc1` here?
A: The value was “inactive”.
